The text below walks through data of PubChem BioAssay.

A short description of assay [1]: rapamycin-like changes in RPL19A-GFP expression – cell-based, S. cerevisiae, multiplex flow cytometry, primary screen (AID 1862; in the data active = percent of DMSO control GFP below about 86%;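 also: lower values mimic rapamycin by blocking the RPL19A rise seen in DMSO cells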). The settings on record: S. cerevisiae RPL19A-GFP strain, flow cytometry fluorescence, 3 h; at 10 µM; stronger effect = lower value. On the technique in general: In flow cytometry, cells or beads pass a laser one at a time.
The nature of assay [2]: TOR pathway GLN3 branch reporter MEP2-GFP changes – S. cerevisiae, multiplex flow cytometry, primary screen (AID 1867;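 active = GFP response, as percent of the DMSO control, above the screen-wide mean plus 3 SD, about 139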;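 also: median GFP channel fluorescence of barcode-gated MEP2-GFP cells measured by flow cytometry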). The settings on record: S. cerevisiae MEP2-GFP strain, 3 h, at 10 µM, stronger effect = higher value, 100% means same as DMSO wells.
The nature of assay [3]: TOR pathway RTG branch CIT2 reporter changes – S. cerevisiae, GFP fusion, multiplex flow cytometry, primary screen (AID 1870;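 active = percent response above a set limit, the screen-wide mean plus 3 SD, cut at about 130% in these data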;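 also: barcoded CIT2-GFP strain pooled with four other GFP strains with rapamycin as positive control; median GFP fluorescence per well over plate mean of DMSO wells so 100% = DMSO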). The settings on record: S. cerevisiae CIT2-GFP expression, 3 h, at 10 µM, stronger effect = higher value.
A short description of assay [4]: TOR pathway LAP4-GFP level changes – S. cerevisiae, multiplex flow cytometry, primary screen (AID 1873;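 active = GFP signal, as percent of the solvent control, above the screen mean plus 3 SD, about 149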). The settings on record: S. cerevisiae LAP4-GFP expression, 3 h, at 10 µM, stronger effect = higher value.
Assay [5] can be described thus: yeast AGP1-GFP level changes, GLN3 branch – cell-based, multiplex flow cytometry, S. cerevisiae, primary screen (AID 1887;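 active = GFP signal above the screen-wide mean plus 3 SD, that is over about 124.5% of the solvent control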;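 also: AGP1-GFP fusion strain of S. cerevisiae within a five-strain barcoded multiplex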). The settings on record: 3 h, at 10 µM, stronger effect = higher value.
The nature of assay [6]: reduced mouse 2C T cell binding to pMHC/ICAM-1 vesicles – MLPCN validation set, flow cytometry, LFA-1/ICAM-1 modulator project, pilot screen (AID 2523;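 active = response below a set limit, under 55% cells CD8-positive and vesicle-bound, and CD8 cells' 90th-percentile brightness under 279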;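 as to vesicle binding response: mean PE anti-B7-1 fluorescence of CD8+ cells relative to row control; 100% = QL9-loaded vesicles with DMSO vehicle in the same plate row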). The settings on record: 2C mouse CD8+ T cells, at 7 µM, stronger effect = lower value; double positive events: measured here: CD8+/vesicle+ event percentage.
Assay [7] concerns the target Integrin beta-1 (Homo sapiens) + Integrin alpha-4 (Homo sapiens) (UniProt P13612+P05556). Put plainly: alpha4beta1 integrin LIBS antibody binding reduction – U937 cells, HUTS-21 mAb, flow cytometry, validation set, VLA-4 allosteric modulator project, pilot screen (AID 2674).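 Also: antibody binding induced by the VLA-4 ligand LDV present at three times its Kd; 0% = LDV ligand with antibody and no compound and 100% = antibody without LDV.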 The settings on record: HUTS-21 LIBS mAb binding, at 6.7 µM, stronger effect = higher value, binding induced by LDV ligand.

Assay [8] in a line: calorie-restriction mimetic ROS inhibitors, yeast – validation compound set, pilot screen (AID 2706;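 active = superoxide response below 65% of plate, a cut near 3 SD across the whole screen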;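 also: yeast exposed to compound for one week at 30 degrees C before staining; 100% = mean of all compound wells on the same plate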). The settings on record: S. cerevisiae aging, superoxide DHE fluorescence; at 10 µM; stronger effect = lower value.
In assay [9] the target is Beta-adrenergic receptor kinase 1 (Homo sapiens) (UniProt P25098). Put plainly: GRK2 binders displacing RNA aptamer, biochemical, validation, human GRK2, bead flow cytometry (AID 488806;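 active = aptamer binding inhibition above 30%, about 3 SD of noise from non-fluorescent compounds; inactive = inhibition at or below 30%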). The settings on record: bead-bound GRK2, FAM-aptamer displacement, at 10 µM, stronger effect = higher value.
Assay [10] deals with Beta-2 adrenergic receptor (Homo sapiens) (UniProt P07550). Put plainly: agonist-induced loss of surface beta2AR – cell-based, FAP fluorogen, flow cytometry, validation set, pilot screen (AID 504459;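 active = percent response above 42, roughly 3 SD of non-fluorescent test compounds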;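 also: agonist-driven loss of surface beta2AR via internalization measured by FAP dye flow cytometry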). The settings on record: Am2.2-beta2AR cells, at 10 µM, stronger effect = higher value.
Assay [11] deals with AP-2 complex subunit beta (Homo sapiens) (UniProt P63010). The assay can be described thus: beta-arrestin/AP2 interaction blockers – biochemical, validation set, GST-AP2 beads, flow cytometry, pilot screen (AID 504541;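 active = inhibition above 54%, about 3 SD of non-fluorescent compounds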;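 also: AP2 carries R879A mutation and is captured from E. coli lysate; bead-bound FITC arrestin peptide fluorescence measuring arrestin peptide binding to AP2; 0% = DMSO wells and 100% = excess unlabeled arrestin peptide control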). The settings on record: FITC arrestin peptide, at 10 µM, stronger effect = higher value, AP2 beta2 appendage fragment, R879A mutant.
Assay [12] is described as follows: cytosolic pH regulators acting via V-ATPase – S. cerevisiae, pHLuorin, HTS validation (AID 504600; in the data active = response above about 15%;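 also: plate controls were DMSO for no effect and reference compound for full effect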). The settings on record: V-ATPase proton transport, at 10 µM, stronger effect = higher value.
Assay [13] has as its system anti-desmoglein-3 scFv antibody binding to human DSG3. Put plainly: blockers of pathogenic pemphigus antibody–desmoglein-3 binding – biochemical, validation compound set, bead-based, flow cytometry, pilot screen (AID 588368;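 active = binding below the plate cutoff, the plate median minus 3 SD, with a reading above zero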;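 also: signal is the median channel fluorescence of bead-bound GFP antibody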). The settings on record: Protein G beads, DSG3-Fc, scFv-GFP binding, at 10 µM, stronger effect = lower value.
A short description of assay [14]: Nile Red efflux blockade in pump-expressing yeast – validation compound set, multiplex, phenotypic, pilot screen (AID 588506;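 active = efflux inhibition above 0.42, the validation set average plus 4 SD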;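 also: Nile Red retained in cells so higher fluorescence means more efflux inhibition; 0 = negative control wells and 1 = enniatin B 25 µM full block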). The settings on record: S. cerevisiae pump-expressing triplex, Nile Red efflux flow cytometry; at 10 µM; stronger effect = higher value; the pumps come from Candida albicans.
Assay [15] has as its target ATP-binding cassette sub-family B member 6 (Homo sapiens) (UniProt Q9NP58). The assay can be described thus: blockers of ABCB6-driven porphyrin uptake – K562-ABCB6 cells, flow cytometry, validation set, pilot screen (AID 588550;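 active = inhibition above the screen-wide mean plus 3 SD, about 51%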;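 also: 0% = DMSO wells and 100% = benzethonium chloride 70 µM positive control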). The settings on record: K562-ABCB6 porphyrin accumulation, 1 h, at 10 µM, stronger effect = higher value.
The nature of assay [16]: AML differentiation inducers, ER-HoxA9 marrow cells – cell-based, GFP/MAC1 double positive, flow cytometry, validation set, primary screen (AID 588685;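 active = differentiation response of at least 50%, scaled between solvent and reference control, from cells with both markers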;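 also: compound exposure lasts four days before antibody staining and flow analysis; 0% = DMSO wells and 100% = 5 µM fulvestrant positive control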). The settings on record: stronger effect = higher value, normalized: vehicle 0, fulvestrant 100.

Records with an inconclusive call do not appear. The source made the active and inactive calls.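 The calls were made as follows, unless noted: active = inhibition above 50%, about 3 SD of the validation set; inactive = the rest.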

Sequence of AP-2 complex subunit beta (Homo sapiens) (P63010 whole entry, looked up, the tested form may be a part, one chain of several): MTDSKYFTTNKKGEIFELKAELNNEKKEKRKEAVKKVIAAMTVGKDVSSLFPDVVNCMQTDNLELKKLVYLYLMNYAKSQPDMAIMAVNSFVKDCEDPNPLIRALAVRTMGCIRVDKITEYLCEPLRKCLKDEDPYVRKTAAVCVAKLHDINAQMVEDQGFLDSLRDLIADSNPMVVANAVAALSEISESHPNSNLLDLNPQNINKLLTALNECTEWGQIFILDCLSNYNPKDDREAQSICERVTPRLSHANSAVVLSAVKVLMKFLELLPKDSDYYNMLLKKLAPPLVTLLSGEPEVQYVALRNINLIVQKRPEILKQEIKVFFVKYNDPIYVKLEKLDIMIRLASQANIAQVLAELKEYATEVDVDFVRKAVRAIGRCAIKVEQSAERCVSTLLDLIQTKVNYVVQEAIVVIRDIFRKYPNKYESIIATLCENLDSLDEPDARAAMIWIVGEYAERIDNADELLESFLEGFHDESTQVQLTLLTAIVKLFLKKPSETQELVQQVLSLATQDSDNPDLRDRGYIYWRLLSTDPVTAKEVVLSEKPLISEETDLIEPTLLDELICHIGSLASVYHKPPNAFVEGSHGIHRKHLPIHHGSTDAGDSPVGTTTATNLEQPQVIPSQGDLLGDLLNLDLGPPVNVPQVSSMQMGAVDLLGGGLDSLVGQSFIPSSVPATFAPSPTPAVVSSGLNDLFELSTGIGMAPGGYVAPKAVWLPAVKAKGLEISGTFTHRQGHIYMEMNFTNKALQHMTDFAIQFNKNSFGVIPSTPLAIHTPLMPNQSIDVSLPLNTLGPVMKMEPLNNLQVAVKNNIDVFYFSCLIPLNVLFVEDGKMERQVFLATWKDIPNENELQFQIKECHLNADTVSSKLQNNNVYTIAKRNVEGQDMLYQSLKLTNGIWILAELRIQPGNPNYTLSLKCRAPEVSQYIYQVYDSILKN
Sequence of Beta-adrenergic receptor kinase 1 (Homo sapiens) (P25098 whole entry, looked up): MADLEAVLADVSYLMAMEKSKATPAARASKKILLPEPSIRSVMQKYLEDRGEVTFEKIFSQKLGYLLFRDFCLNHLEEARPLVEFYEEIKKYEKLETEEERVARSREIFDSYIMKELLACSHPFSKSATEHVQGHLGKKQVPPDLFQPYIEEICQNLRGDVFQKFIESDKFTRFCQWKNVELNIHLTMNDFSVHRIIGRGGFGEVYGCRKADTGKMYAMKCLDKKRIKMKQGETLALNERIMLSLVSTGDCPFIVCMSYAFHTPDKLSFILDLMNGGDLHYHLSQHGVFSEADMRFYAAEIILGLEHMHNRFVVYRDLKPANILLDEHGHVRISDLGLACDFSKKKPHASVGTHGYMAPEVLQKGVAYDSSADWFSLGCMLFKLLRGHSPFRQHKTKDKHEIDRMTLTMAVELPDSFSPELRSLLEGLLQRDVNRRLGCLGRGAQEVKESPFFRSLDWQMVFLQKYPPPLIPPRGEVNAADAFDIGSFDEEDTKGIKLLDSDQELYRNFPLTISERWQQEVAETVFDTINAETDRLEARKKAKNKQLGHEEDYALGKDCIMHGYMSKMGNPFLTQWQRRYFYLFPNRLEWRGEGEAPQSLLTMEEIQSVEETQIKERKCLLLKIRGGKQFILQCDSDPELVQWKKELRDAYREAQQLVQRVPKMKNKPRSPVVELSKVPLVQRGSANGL
Sequence of Integrin beta-1 (Homo sapiens) + Integrin alpha-4 (Homo sapiens) (P05556 whole entry, looked up): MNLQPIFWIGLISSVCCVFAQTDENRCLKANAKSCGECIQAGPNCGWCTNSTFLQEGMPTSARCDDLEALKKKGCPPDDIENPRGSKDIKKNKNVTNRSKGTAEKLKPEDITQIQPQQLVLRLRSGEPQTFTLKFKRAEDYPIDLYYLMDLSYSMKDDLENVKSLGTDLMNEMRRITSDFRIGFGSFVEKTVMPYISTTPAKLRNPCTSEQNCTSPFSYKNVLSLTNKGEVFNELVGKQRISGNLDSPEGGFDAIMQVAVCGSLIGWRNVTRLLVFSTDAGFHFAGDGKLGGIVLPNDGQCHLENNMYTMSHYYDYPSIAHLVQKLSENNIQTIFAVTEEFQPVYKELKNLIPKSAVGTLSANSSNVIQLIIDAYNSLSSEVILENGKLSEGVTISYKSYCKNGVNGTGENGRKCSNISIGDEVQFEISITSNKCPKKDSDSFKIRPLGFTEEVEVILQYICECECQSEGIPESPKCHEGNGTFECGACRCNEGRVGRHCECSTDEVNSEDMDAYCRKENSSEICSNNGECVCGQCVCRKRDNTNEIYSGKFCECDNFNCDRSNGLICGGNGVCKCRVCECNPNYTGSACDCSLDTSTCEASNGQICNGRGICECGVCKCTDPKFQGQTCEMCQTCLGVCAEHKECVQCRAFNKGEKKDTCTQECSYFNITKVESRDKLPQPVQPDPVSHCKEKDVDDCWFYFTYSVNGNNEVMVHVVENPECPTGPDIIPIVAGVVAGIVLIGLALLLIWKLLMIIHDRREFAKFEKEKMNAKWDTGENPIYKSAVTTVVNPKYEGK
Sequence of Integrin beta-1 (Homo sapiens) + Integrin alpha-4 (Homo sapiens) (P13612 whole entry, looked up): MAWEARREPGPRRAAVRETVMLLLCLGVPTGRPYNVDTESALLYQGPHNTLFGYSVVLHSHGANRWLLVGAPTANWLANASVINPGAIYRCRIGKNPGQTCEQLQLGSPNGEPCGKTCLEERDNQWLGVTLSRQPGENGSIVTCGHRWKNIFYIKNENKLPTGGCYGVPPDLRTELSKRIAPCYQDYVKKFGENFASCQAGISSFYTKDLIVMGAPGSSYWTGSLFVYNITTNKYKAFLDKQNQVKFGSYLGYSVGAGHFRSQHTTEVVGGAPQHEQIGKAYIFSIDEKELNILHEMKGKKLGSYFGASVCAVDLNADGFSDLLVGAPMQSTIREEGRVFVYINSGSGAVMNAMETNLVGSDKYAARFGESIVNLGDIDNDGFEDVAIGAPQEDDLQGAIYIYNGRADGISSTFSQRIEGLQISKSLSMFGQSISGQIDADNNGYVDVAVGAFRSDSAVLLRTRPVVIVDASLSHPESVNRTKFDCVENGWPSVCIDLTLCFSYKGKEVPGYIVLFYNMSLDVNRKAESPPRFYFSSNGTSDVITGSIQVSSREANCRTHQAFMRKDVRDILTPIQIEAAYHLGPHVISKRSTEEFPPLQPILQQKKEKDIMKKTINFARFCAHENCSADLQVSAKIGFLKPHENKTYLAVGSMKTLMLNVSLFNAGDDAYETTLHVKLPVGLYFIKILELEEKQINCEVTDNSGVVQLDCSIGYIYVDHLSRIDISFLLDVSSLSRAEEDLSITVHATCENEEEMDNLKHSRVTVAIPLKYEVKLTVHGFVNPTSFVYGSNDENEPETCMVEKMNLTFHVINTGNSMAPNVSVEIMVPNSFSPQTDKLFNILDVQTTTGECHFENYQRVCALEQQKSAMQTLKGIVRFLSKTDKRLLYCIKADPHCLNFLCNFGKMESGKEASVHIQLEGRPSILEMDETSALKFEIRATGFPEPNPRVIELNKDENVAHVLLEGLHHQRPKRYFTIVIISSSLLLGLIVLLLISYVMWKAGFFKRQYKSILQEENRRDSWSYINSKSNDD
Sequence of ATP-binding cassette sub-family B member 6 (Homo sapiens) (Q9NP58 whole entry, looked up): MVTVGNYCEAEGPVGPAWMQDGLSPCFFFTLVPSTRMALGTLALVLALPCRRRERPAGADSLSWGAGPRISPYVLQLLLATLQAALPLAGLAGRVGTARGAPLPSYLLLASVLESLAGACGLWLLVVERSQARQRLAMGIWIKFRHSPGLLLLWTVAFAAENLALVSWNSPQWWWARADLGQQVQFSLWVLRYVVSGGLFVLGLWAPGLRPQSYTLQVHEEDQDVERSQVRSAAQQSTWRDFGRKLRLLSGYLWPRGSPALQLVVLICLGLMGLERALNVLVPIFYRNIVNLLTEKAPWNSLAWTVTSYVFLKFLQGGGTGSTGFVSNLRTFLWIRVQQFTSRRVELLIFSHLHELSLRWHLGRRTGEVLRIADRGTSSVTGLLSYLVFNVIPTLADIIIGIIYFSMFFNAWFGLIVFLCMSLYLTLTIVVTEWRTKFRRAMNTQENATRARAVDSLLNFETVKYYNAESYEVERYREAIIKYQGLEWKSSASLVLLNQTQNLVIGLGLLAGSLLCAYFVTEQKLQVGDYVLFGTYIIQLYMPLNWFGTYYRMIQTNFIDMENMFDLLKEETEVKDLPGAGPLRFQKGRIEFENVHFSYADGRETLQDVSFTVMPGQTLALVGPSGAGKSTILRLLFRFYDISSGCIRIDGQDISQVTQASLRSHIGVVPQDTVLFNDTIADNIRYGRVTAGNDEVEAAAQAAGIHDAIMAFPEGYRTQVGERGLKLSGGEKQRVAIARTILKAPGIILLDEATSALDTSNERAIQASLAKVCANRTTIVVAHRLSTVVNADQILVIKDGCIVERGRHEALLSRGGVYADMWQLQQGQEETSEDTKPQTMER
Sequence of Beta-2 adrenergic receptor (Homo sapiens) (P07550 whole entry, looked up): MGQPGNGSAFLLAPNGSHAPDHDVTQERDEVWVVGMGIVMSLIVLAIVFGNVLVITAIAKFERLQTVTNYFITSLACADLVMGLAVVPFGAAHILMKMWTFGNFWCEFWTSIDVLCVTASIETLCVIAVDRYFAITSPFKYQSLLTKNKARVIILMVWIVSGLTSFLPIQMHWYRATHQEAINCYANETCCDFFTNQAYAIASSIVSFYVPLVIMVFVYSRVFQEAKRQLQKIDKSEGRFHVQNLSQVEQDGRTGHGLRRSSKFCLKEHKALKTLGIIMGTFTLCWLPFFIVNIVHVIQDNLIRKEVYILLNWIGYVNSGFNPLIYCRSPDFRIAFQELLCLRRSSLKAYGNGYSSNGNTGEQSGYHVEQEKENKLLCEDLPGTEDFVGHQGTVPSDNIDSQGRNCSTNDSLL

For orientation: inhibition means the drop in the measured response relative to a control, in per cent. As to `CCOC(=O)C(=Cc1ccccc1OC)C(=O)OCC`, the percent of DMSO control GFP in assay [1] is 95% (inactive). The GFP response vs DMSO is 108% (inactive) in [2] and 132% (inactive) in [4]. The percent response of DMSO control in [3] was 91% (inactive). The GFP response, % of DMSO in assay [5] is 92.9% (inactive). Further, the double positive events in [6] was determined as 55.3%. Moreover, in [6], the vesicle binding response is 189% (inactive). Also, the inhibition is -18.2% (inactive) in assay [7], 0.13% (inactive) in assay [11] and 4% (inactive) in assay [15]. Besides, the superoxide response (% of plate) in assay [8] was 102% (inactive). The aptamer binding inhibition in assay [9] is -2% (inactive). The response in assay [10] is -11.8% (inactive); in [12], 0.91% (inactive). Further, the binding (% of control) in assay [13] was 98.9% (inactive). Also, in assay [14], the efflux inhibition (fraction of control) was -0.03 (inactive). Besides, the differentiation response in assay [16] was -12% (inactive).

For `O=C1C2CC=C(Cl)CC2C(=O)N1CCc1c[nH]c2ccccc12` (stereo not given), the percent of DMSO control GFP in [1] was 90.2% (inactive). The GFP response vs DMSO in assay [2] was 108% (inactive); in assay [4], 80.9% (inactive). For the same compound, the percent response of DMSO control in assay [3] was 104% (inactive). The GFP response, % of DMSO in [5] was 97.5% (inactive). For the same compound, the double positive events in [6] came to 55.5%. Moreover, the vesicle binding response in [6] is 129% (inactive). The results for the inhibition in assay [7], in assay [11] and in assay [15] were 16.2% (inactive), 0.6% (inactive) and 12% (inactive), respectively. For the same compound, the superoxide response (% of plate) in [8] is 114% (inactive). In addition, the aptamer binding inhibition in assay [9] is 8% (inactive). In addition, the response is -5.28% (inactive) in assay [10] and -1.1% (inactive) in assay [12]. Besides, the binding (% of control) in assay [13] was 103% (inactive). The efflux inhibition (fraction of control) in [14] was 0.09 (inactive). In assay [16], the differentiation response is -12.3% (inactive).

On to `C/C(=N\NC(=O)C1(C)CC1(Br)Br)c1ccc([N+](=O)[O-])cc1` (stereo not given), for which, in assay [1], the percent of DMSO control GFP was 105% (inactive). The figures for the GFP response vs DMSO in assay [2] and in assay [4] were 99.3% (inactive) and 85.5% (inactive), respectively. The percent response of DMSO control in assay [3] is 105% (inactive). Besides, the GFP response, % of DMSO in assay [5] is 104% (inactive). For the same compound, the double positive events in assay [6] stood at 65.3%. Besides, the vesicle binding response in assay [6] was 390% (inactive). Also, the figures for the inhibition in assay [7], in assay [11] and in [15] were -0.45% (inactive), -5.83% (inactive) and 1% (inactive), respectively. For the same compound, the superoxide response (% of plate) in assay [8] was 83.6% (inactive). In addition, the aptamer binding inhibition in assay [9] was 6% (inactive). Further, the response in assay [10] was -9.52% (inactive); in [12], 26.1% (active). Also, in [13], the binding (% of control) was 98.5% (inactive). The efflux inhibition (fraction of control) in assay [14] is -0.17 (inactive). Further, the differentiation response in [16] was 13.9% (inactive).

Consider `CCOc1ccc2nc(NC(=O)NC3CCCCC3)sc2c1`, for which the percent of DMSO control GFP in assay [1] was 104% (inactive). Moreover, the results for the GFP response vs DMSO in [2] and in assay [4] were 105% (inactive) and 107% (inactive), respectively. In assay [3], the percent response of DMSO control was 98.6% (inactive). Besides, in assay [5], the GFP response, % of DMSO is 107% (inactive). For the same compound, the double positive events in assay [6] is 64.2%. Moreover, the vesicle binding response in assay [6] was 215% (inactive). Also, the inhibition was -1.09% (inactive) in [7], 42.2% (inactive) in [11] and -4% (inactive) in assay [15]. In addition, the superoxide response (% of plate) in [8] is 89.5% (inactive). Moreover, the aptamer binding inhibition in assay [9] was 4% (inactive). Moreover, the response in [10] was 3.3% (inactive); in assay [12], -7.78% (inactive). For the same compound, the binding (% of control) in assay [13] was 93.8% (inactive). Further, in [14], the efflux inhibition (fraction of control) is 0.8 (active). In addition, the differentiation response in [16] is -3.11% (inactive).

Consider `COc1ccc(CCNc2ncnc3c2[nH]c2cc(OC)c(OC)cc23)cc1OC`, for which the percent of DMSO control GFP in assay [1] is 97.2% (inactive). Also, the GFP response vs DMSO in [2] is 126% (inactive); in assay [4], 82.5% (inactive). The percent response of DMSO control in assay [3] was 111% (inactive). In addition, the GFP response, % of DMSO in assay [5] is 98.7% (inactive). In addition, in [6], the double positive events came to 64%. For the same compound, in assay [6], the vesicle binding response was 178% (inactive). Besides, the inhibition was 0.64% (inactive) in assay [7], -1.78% (inactive) in assay [11] and 10% (inactive) in assay [15]. In assay [8], the superoxide response (% of plate) is 97.5% (inactive). The aptamer binding inhibition in assay [9] was 2% (inactive). Moreover, the response in [10] is 19.8% (inactive); in assay [12], 3.11% (inactive). The binding (% of control) in [13] is 101% (inactive). In assay [14], the efflux inhibition (fraction of control) is -0.06 (inactive). The differentiation response in assay [16] was -0.82% (inactive).
